This is a sample that favours compounds with a hit; in the whole collection about 19% have one here.
HT1080NT lethal – qHTS for induction of synthetic lethality in tumor cells producing 2HG: qHTS for the HT-1080-NT fibrosarcoma cell line; HT-1080-NT fibrosarcoma viability, CellTiter-Glo ATP luminescence, 48 h; Potency, µM (titrated, usually from 46.1 µM), actives largely listed as cytotoxic; 360,000 tested, 1.6% active; AID 686970, 2013;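 note: NT is the 2HG producing partner of a matched IDH1 knockdown line; nearly all actives have a fitted effect of over 55% in size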
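Viability by CellTiter-Glo luminescence after 48 h compound exposure at 37C of HT-1080-NT cells (750/well, RPMI, 5% FBS). % activity scaled between DMSO wells and medium-only wells, then curve-fitted and categorized by curve class.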
ELG1 repair inh – qHTS screen for small molecules that inhibit ELG1-dependent DNA repair in human embryonic kidney (HEK293T) cells expressing luciferase-tagged ELG1 | 330,000 tested, 2.3% active | HEK293T ELG1-luciferase reporter, luminescence, 16 h; DNA damage induced by 5-fluorouridine | Potency, µM (titrated, usually from 46.1 µM), hits mostly inhibitors; note: nearly all actives have a fitted effect of over 55% in size
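Reporter activity after DNA damage by 5-fluorouridine is monitored. Compound-treated cells incubate 16 hr at 37 °C, then ONE-Glo is added for 30 min before luminescence reading.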
IL-1B inflam inh – qHTS for Inhibitors of Inflammasome Signaling: IL-1-beta AlphaLISA Primary Screen; THP-1 LPS/ATP IL-1B secretion, AlphaLISA, 16 h; active compounds read low; 360,000 tested, 4.7% active; activity change, % at 57.5 µM; in the data active = activity change below about -50%; inconclusive = mostly about -30% to -49%
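THP-1 cells pretreated 1 hr with compounds (up to 57.5 uM final), then stimulated with LPS (250 ng/mL final) plus ATP (1.25 mM final); secreted IL-1B measured by AlphaLISA after 16 hr, decreased signal indicating inhibition.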
DT40 TDP1 CPT – qHTS for Inhibitors of human tyrosyl-DNA phosphodiesterase 1 (TDP1): qHTS in cells in presence of CPT; chicken DT40 Tdp1-/-;hTDP1 cells + 20 nM CPT, ATP luminescence, 48 h; Potency, µM (highest dose often 46.2 µM), usual class: inhibitors; 420,000 tested, 12% active; AID 686979, 2013; note: nearly all actives have a fitted effect of over 55% in size
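Chicken DT40 Tdp1-/- cells stably complemented with human TDP1 were seeded at 400 cells/well in medium containing 20 nM camptothecin, exposed to pin-transferred compounds, and grown at 37 °C for at least 48 hr. Viability was read as ATP luminescence.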
DT40 TDP1 no CPT – qHTS for Inhibitors of human tyrosyl-DNA phosphodiesterase 1 (TDP1): qHTS in cells in absence of CPT; DT40 Tdp1-/- hTDP1 cells, no CPT, ATP luminescence, 48 h; Potency, µM (titrated, usually from 46.2 µM), hits mostly inhibitors; 420,000 tested, 15% active; AID 686978, 2013; note: nearly all actives have a fitted effect of over 55% in size
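A cellular qHTS used chicken DT40 cells lacking endogenous Tdp1 but carrying stably transfected human TDP1. Compounds were applied without camptothecin, and cell growth kinetics were judged by ATP-dependent luminescence after ≥48 hr.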
HT1080 IDH1KD tx – qHTS for induction of synthetic lethality in tumor cells producing 2HG: qHTS for the HT-1080-IDH1KD cell line; HT-1080 IDH1 knockdown viability, ATP luminescence, 48 h; Potency, µM (top dose mostly 46.1 µM), usual class: cytotoxic; 360,000 tested, 2% active; AID 686971, 2013
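IDH1KD HT-1080 cells, 750/well, RPMI + 5% FBS; compound pinned after 2 h settling; 48 h, 37 °C; CellTiter-Glo luminescence; % activity normalised to DMSO and no-cell wells; curves fitted, classed by r2 and efficacy.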
Hits are given with their value; n = inactive; u = inconclusive; x = not tested or not shown; [ ] = remark or other dose. Unless noted, calls come from the whole dose curve; as a rule, active = well fitted curve in the direction sought with a large enough effect; inconclusive = small, poorly fitted or top-dose-only effect, or another doubt; inactive = no such curve, though single readings can be large; an effect the other way counts as inactive or inconclusive.

SMILES | HT1080NT lethal | ELG1 repair inh | IL-1B inflam inh | DT40 TDP1 CPT | DT40 TDP1 no CPT | HT1080 IDH1KD tx
CN(CC(=O)Nc1ccc(F)c(F)c1F)C(=O)C1CCC1 | n | n | n | n | n | n
COc1ccc(-n2c(-c3ccc(Cl)cc3)c[n+]3c2CCc2ccccc2-3)cc1 | 23µM | 2.3µM | -55 | 2.9µM | 2.3µM | 8.2µM
O=C(CN1CCN(Cc2ccccc2Cl)C1=O)NCc1ccccn1 | n | n | n | n | n | n
CCOC(=O)c1cc2c(c(CCO)n1)[C@@H](CCO)N(S(=O)(=O)C(C)(C)C)C2 | n | x | n | n | n | n
COc1ccccc1-c1cc2nc(-c3ccccc3)cc(N3CCN(C(=O)c4ccoc4)CC3)n2n1 | n | x | n | 9.2µM | 5.2µM | n
COc1ccccc1N1CCN(C(=O)C(C)CS(=O)(=O)c2ccc3c(c2)NC(=O)CS3)CC1 (stereo not given) | n | u | n | u | u | n
Cc1cc(C)c(C)c(S(=O)(=O)N2CCC(C(=O)Nc3ccccc3N3CCOCC3)CC2)c1C | n | u | n | u | 15µM | n
CC(C)(C)NC(=O)C(c1cccc2ccccc12)n1c(=O)c(-c2ccco2)nc2ccccc21 (stereo not given) | n | x | n | 23.1µM | u | n
O=C(c1ccoc1)N1CCN(c2cc(-c3ccco3)nc3cc(-c4ccccc4)nn23)CC1 | u | x | n | 8.2µM | 7.3µM | u
CC1(C)C(=O)N(c2ccccc2)C1c1ccccc1O (stereo not given) | u | u | n | u | 16µM | u
CCOC(=O)/C(C#N)=C1\C(=O)N(Cc2ccccc2)c2ccccc21 | n | u | n | 9.2µM | 9.2µM | n
c1ccc2nccnc2c1 | x | x | x | 0.794µM | 1.12µM | x
COc1ccc(CNc2cc(C)nc3ccc(OC)cc23)cc1 | u | n | -93 | u | 21µM | 15µM
CC(=O)c1c(C)[nH]c(C(=O)OCC(=O)N2CCN(S(=O)(=O)c3ccc(C)cc3C)CC2)c1C | n | 18µM | n | u | u | n
CCCCNC(=S)N1CCN(c2ccccc2Cl)CC1 | n | n | -58 | n | n | n
CN(CC(=O)Nc1cccc(Cl)c1)S(=O)(=O)c1ccc2[nH]c(=O)oc2c1 | n | n | n | n | n | n
COc1cc(-c2nnc(-c3ccc(S(=O)(=O)c4ccccc4)cc3)o2)cc(OC)c1OC | n | u | n | 12µM | 12µM | n
CCN(Cc1ccncc1)Cc1ccc(Br)cc1 | n | n | n | n | u | n
Cc1ccc(Nc2nc(N)nc(COC(=O)C3=COCCO3)n2)cc1 | n | n | u | n | n | n
Cc1ccc2c(c1)Oc1ccc([N+](=O)[O-])cc1C(=O)N2 | n | n | n | n | n | n
NC(=O)c1ccc(N=Cc2ccc([N+](=O)[O-])s2)cc1 | u | u | -108.4 | 5.17µM | 3.26µM | n
COc1ccc(C(=O)N2CCCC(c3cc(C(=O)NCc4ccc(F)cc4)no3)C2)cc1 (stereo not given) | n | x | n | 15µM | u | n
CCc1ccc(NC(=O)N(CCN2CCOCC2)Cc2ccc3c(c2)CCCN3CC)cc1 | n | u | n | u | u | u
CCCCN1C(=O)C(CC(=O)NC(c2ccccc2)c2ccccc2)CC(C(=O)N(C)C)=C1C (stereo not given) | n | x | n | n | n | n
COc1cccc(C(=O)/C=C2\Sc3ccccc3N2C)c1 | n | u | -77 | u | u | n
SMILES | HT1080NT lethal | ELG1 repair inh | IL-1B inflam inh | DT40 TDP1 CPT | DT40 TDP1 no CPT | HT1080 IDH1KD tx
C[C@@H]1CN([C@@H](C)CO)S(=O)(=O)c2ccc(Br)cc2O[C@H]1CN(C)C(=O)C1CCC1 | n | x | n | u | 16.4µM | n
COc1ccccc1OCC(=O)N(Cc1nnc(-c2ccccc2Cl)o1)C1CC1 | n | n | n | u | u | n
CC(=O)N1CCN(S(=O)(=O)c2cccc(C(=O)OCC(=O)NCc3ccccc3Cl)c2)CC1 | n | x | n | n | n | n
COc1cccc(NC(=O)COc2ccc(Br)c(C)c2)c1 | n | u | n | n | n | n
CSc1ncc(C(=O)N2CCN(c3ccc(F)cc3)CC2)c(C)n1 | x | x | x | n | n | x
COCCN(C(=O)COC(=O)c1cccnc1SC)c1c(N)n(Cc2ccccc2)c(=O)[nH]c1=O | n | n | n | n | n | n
C=CCn1c(SCC#N)nc2ccc(Cl)cc2c1=O | x | x | x | n | n | x
CCNC(=O)CSc1nc2ccccc2c(=O)n1-c1cccc(OC)c1 | n | n | n | n | n | n
Clc1ccc(-c2csc(N/N=C/c3cccnc3)n2)c(Cl)c1 | u | n | n | u | u | n
CCOC(=O)c1c(C)n(-c2ccccc2)c2ccc(O)c(CN(C)C)c12 | u | n | x | 12µM | 15µM | u
Cc1ccc2nc(-c3ccc(Cl)c(NC(=O)c4cccc([N+](=O)[O-])c4C)c3)oc2c1 | x | x | x | u | n | x
Cc1ccc(CNC(=O)c2ccccc2NC(=O)CN2CC(C)OC(C)C2)cc1 (stereo not given) | n | u | n | n | u | n
CNC(=S)/N=C/NOCc1ccc(Cl)cc1Cl | u | 11.6µM | -51.2 | u | 20.6µM | u
COC(=O)c1cccc(NC(=O)c2nn(C(C)C)c(=O)c3ccccc23)c1 | n | n | n | n | n | n
CCc1nc(Nc2cc(OC)ccc2OC)c2oc3ccccc3c2n1 | n | n | n | u | u | n
